# High-throughput results: PubChem BioAssay, Broad Institute
# Only some compounds are listed: those with a hit (about 0.47% of all), similar ones and a draw of the others.
# Yp Topo-I inh: inhibitors of Yersinia pestis topoisomerase I | 360,000 tested, 0.064% active | activity, % at 10 µM | Y. pestis Topo-I cleavage product accumulation, plate reader; in the data active = activity above about 50%, passing the limit was not always enough
# BioA inh: BioA (M. tuberculosis) enzyme inhibition; purified M. tuberculosis BioA enzyme, plate reader; 360,000 tested, 0.096% active; inhibition, % at 9.99 µM; in the data active = inhibition above about 40%
# TcdB inh: inhibitors of Clostridioides difficile toxin B glycohydrolase; P18177; TcdB glycohydrolase enzymatic assay, plate reader; inhibition, % at 9.99 µM; 350,000 tested, 0.24% active; in the data active = inhibition above about 10%
# FadD28 binding: M. tuberculosis FadD28 bisubstrate binding inhibition | FadD28 bisubstrate probe binding, fluorescence polarization | inhibition, % at 12.5 µM | 360,000 tested, 0.22% active | AID 588549; in the data active = inhibition above about 8.5%, passing the limit was not always enough
# Active calls of the source: *; ? = inconclusive; / = no result given; + = active, no number.
SMILES,Yp Topo-I inh,BioA inh,TcdB inh,FadD28 binding
O=C1CCCC(=O)C1C(c1ccc(Cl)cc1)C1C(=O)CCCC1=O,5.5,-0.2,-0.1,-3.3
COc1ccc(C=C(C#N)C(=O)c2ccccc2)cc1,/,/,0.8,/
O=C(Nc1ccc2[nH]ncc2c1)c1ccccc1,-3.7,0.0,-0.2,-2.5
CO[C@@H]1CN(C)C(=O)c2ccc(NC(C)=O)cc2OC[C@H](C)N(C(=O)c2ccc(F)cc2)C[C@H]1C,/,2.2,/,/
O=C(c1ccc2c(c1)OCO2)N1CCN(c2ccc(Cl)cc2)CC1,38.7,/,/,0.3
CCCn1nc([N+](=O)[O-])c(C(C#N)c2nc3ccccc3s2)c(Cl)c1=O (configuration not stated),-3.4,8.4,/,25.7*
Cc1cc(C=C2C(=O)c3ccccc3C2=O)c(C)n1-c1ccc(C(=O)O)cc1,8.5,/,26.7*,-1.4
O=C(COc1cccc(C(F)(F)F)c1)N1CCN(c2ccc(O)cc2)CC1,-4.3,0.1,15.8*,-0.7
Cc1cccc(C2=CC(=O)CC(C)(C)C2=O)c1,/,/,0.0,/
Cc1ccc(C(=O)C(C)OC(=O)C2CCN(c3ccc(C(F)(F)F)cn3)CC2)cc1 (configuration not stated),55.0*,/,2.6,-2.2
CCCN(C)C[C@@H]1OCCCC[C@H](C)Oc2ccc(NC(=O)c3ccccc3)cc2C(=O)N([C@@H](C)CO)C[C@@H]1C,/,6.5,-4.8,/
Cc1csc(=O)n1CCC(=O)OCC(=O)c1c(N)n(C)c(=O)n(C)c1=O,4.4,3.9,1.1,-0.6
CN(C)c1ccc(N=Nc2ccc(S(=O)(=O)O)cc2)c2ccccc12,-0.4,4.0,/,14.3*
COCCn1c(NC(=S)NC(=O)C2CC2)cc(=O)[nH]c1=O,-10.6,-3.3,23.0*,-0.2
CC(=O)c1ccc(NC(=O)CNCC(c2ccccc2)N(C)C)cc1 (configuration not stated),-3.3,/,15.3*,-0.6
CN1CC(=O)Nc2ccccc2C1=O,0.6,/,1.5,-4.7
C[n+]1c2ccccc2nc2ccc(NCCO)cc21,47.2,5.9,3.8,43.6*
CC(C)S(=O)(=O)c1cnc(N2CCOCC2)nc1N,2.0,/,-0.1,-0.1
COc1cc(N=Nc2c(C)n(C)n(-c3ccccc3)c2=O)ccc1N,2.1,0.5,14.1*,-1.3
O=C(Cn1c(=O)oc2cc(S(=O)(=O)N3CCCC3)ccc21)Nc1cccc(C(F)(F)F)c1,-0.6,2.0,/,10.6*
Cc1ccc(NC(=S)N(C)Cc2cn(C)c3ccccc23)cc1,4.9,-0.9,/,16.5*
CNC(=O)C[C@@H]1CC[C@H]2[C@@H](COC[C@H](O)CN2C(=O)Nc2cccc(OC)c2)O1,/,1.3,-0.7,/
Cc1cccc2cc(/C=N/NC(=O)c3ccncc3)c(Cl)nc12,-2.6,-0.7,0.5,-2.4
C[C@@H]1CCCCO[C@@H](CN(C)Cc2ccncc2)[C@@H](C)CN([C@H](C)CO)C(=O)c2cc(NS(=O)(=O)c3ccc(F)cc3)ccc2O1,/,0.7,-0.1,/
O=C1c2ccccc2C(=O)c2c(O)c(O)cc(O)c21,-5.4,-3.8,1.3,46.7*
SMILES,Yp Topo-I inh,BioA inh,TcdB inh,FadD28 binding
Fc1ccc(CNc2nc3ccccc3n3cnnc23)cc1,-1.2,-1.1,1.5,-1.0
C[C@@H]1CCCCO[C@@H](CN(C)C(=O)CCCN(C)C)[C@@H](C)CN([C@H](C)CO)C(=O)c2cc(NS(=O)(=O)c3cccs3)ccc2O1,/,2.6,0.5,/
O=C(Nc1ccc(Cl)cc1F)c1cc(S(=O)(=O)N2CCCCC2)ccc1F,0.8,-2.5,/,0.4
O=C(N/N=C/C(Cl)=C/c1ccccc1)c1cnccn1,-9.8,22.3,/,0.6
CN(C)c1ccc2nc3ccc(=O)cc-3sc2c1,+,0.9,-0.5,?
O=C(O)c1cc(-c2ccc(/C=C3/SC(=S)N(Cc4ccccc4)C3=O)o2)ccc1Cl,-8.3,-0.4,-0.8,27.9*
Cc1cc(C=C2C(=O)c3ccccc3C2=O)c(C)n1-c1cccc(C(=O)O)c1,-4.1,6.4,1.9,-2.2
Oc1ccc(Nc2nc(Cl)nc(NCc3ccco3)n2)cc1,-4.6,/,12.9*,-0.7
Cc1cc(C)nc(NS(=O)(=O)c2ccc(NC(=O)c3ccc(S(=O)(=O)N4CCOCC4)cc3)cc2)n1,5.5,/,1.4,-4.4
CC(=O)c1cn(CC(=O)Nc2cccc(C)c2C)c2ccccc12,1.6,-0.6,1.7,-2.2
CCn1nc([N+](=O)[O-])c(C(C#N)c2nc3ccccc3n2C)c(Cl)c1=O (configuration not stated),-2.3,1.7,-2.0,1.0
c1ccc(-c2nn3c(C4CCCCC4)nnc3s2)nc1,5.2,0.8,/,-2.7
COC(=O)c1ccccc1-c1c2ccc(=N)cc-2oc2cc(N)ccc12,-14.0,-212.5,-0.5,128.6*
COc1cc(Cl)c(C)cc1NC(=O)Cn1c(NCCO)nc2ccccc21,-4.6,-0.8,0.1,-3.4
CCn1c(=O)c(C(=O)CN2CCN(S(=O)(=O)c3ccc(C)cc3C)CC2)c(N)n(Cc2ccccc2)c1=O,3.4,2.4,0.6,-3.0
CCc1cccc(NC(=O)Cn2c(=O)oc3cc(S(=O)(=O)N4CCOCC4)ccc32)c1,5.9,1.2,0.2,41.2*
